We go through 14 molecules from PubChem BioAssay (NCI).

Compounds without any hit were thinned out: in the full panel of roughly 83,000, 20% have a hit.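 The test compound was applied at a single concentration to cells in 96-well plates for 48 hours, and percent growth was recorded.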 Values without a mark were called inactive. Activity calls are given as the source filed them. The calls were made as follows: active = growth percent below 10; inactive = the rest.

Among the test systems are SK-MEL-2 melanoma; EKVX NSCLC; SN12C renal; UO-31 renal; TK-10 renal; ACHN renal; CAKI-1 renal; A498 renal; CCRF-CEM leukemia; MOLT-4 leukemia.
What all share (assay): NCI-60 one-dose screen, 48 h (100 = growth as untreated, 0 = no growth, -100 = all killed)
What all share (details): 10 µM unless noted

For `COc1cccc2nc(Nc3cccc(NC(=O)c4ccc(N5CCN(C)CC5)c(C(F)(F)F)c4)c3)ccc12`, the growth in the test with SK-MEL-2 melanoma was 77.4%; in the test with EKVX NSCLC it was 66.7%; with SN12C renal it was 45.7%; in the test on UO-31 renal it was 22.1%; in the test on TK-10 renal, 51.1%; with ACHN renal, 26.8%. The growth is 24.8% in the test on CAKI-1 renal, 64.4% with A498 renal, 12.5% in the test on CCRF-CEM leukemia and -16.6% (active) in the test with MOLT-4 leukemia.
Turning to `COc1ccc(-c2oc(=O)ccc2-c2cc(OC)c(OC)c(OC)c2)cc1F`, the growth is 92.8% in the test with SK-MEL-2 melanoma; 99.6% in the test on EKVX NSCLC; 87.9% in the test with SN12C renal; 47.3% in the test with UO-31 renal; 88.2% in the test on TK-10 renal; 87.1% in the test with ACHN renal. For the same molecule, the growth was 52.9% with CAKI-1 renal, 83.4% in the test with A498 renal, 57.6% with CCRF-CEM leukemia and 83.6% in the test with MOLT-4 leukemia.
With `CCCCC(CCc1ccccn1)C(=O)c1ccccc1` (stereo not given), the growth is 116% in the test on SK-MEL-2 melanoma; 102% with EKVX NSCLC; 122% with SN12C renal; 79.7% in the test with UO-31 renal; 127% in the test with TK-10 renal; 116% with ACHN renal. The growth in the test with CAKI-1 renal is 99.5%; in the test on A498 renal, 105%; with CCRF-CEM leukemia, 98.3%; in the test on MOLT-4 leukemia, 112%.
Consider `CC(=O)c1ccc(Nc2nc(Cl)nc(Oc3c(Cl)cccc3Cl)n2)cc1`, for which the growth in the test on SK-MEL-2 melanoma is 97.1%; with EKVX NSCLC it was 77.2%; in the test on SN12C renal, 93.1%; with UO-31 renal, 77.8%; in the test with TK-10 renal, 115%; in the test with ACHN renal, 98.3%. The growth with CAKI-1 renal was 85.5%; with A498 renal it was 69.3%; in the test with CCRF-CEM leukemia it was 91%; with MOLT-4 leukemia, 77.1%.
Regarding `Clc1ccccc1Nc1nnc(-c2ccncc2)s1`, the growth in the test with SK-MEL-2 melanoma was 107%; in the test with EKVX NSCLC, 91.7%; in the test with SN12C renal, 86%; in the test with UO-31 renal, 90.7%; in the test with TK-10 renal, 111%; in the test with ACHN renal, 104%. The growth is 90.5% with CAKI-1 renal, 92.1% in the test with A498 renal, 96% in the test on CCRF-CEM leukemia and 93.4% with MOLT-4 leukemia.
For the molecule `CN1CCN(Cc2ccc(NC(=O)c3cncc(C#Cc4ccc(N)nc4)c3)cc2C(F)(F)F)CC1`, the growth with SK-MEL-2 melanoma was -47.8% (active); in the test on EKVX NSCLC it was 7.69% (active); in the test on SN12C renal it was 4.16% (active); in the test with UO-31 renal, -1.73% (active); in the test on TK-10 renal it was 12.7%; with ACHN renal it was -3.03% (active). The growth in the test with CAKI-1 renal was 8.16% (active); in the test with A498 renal, -33.8% (active); in the test on CCRF-CEM leukemia it was 13%; in the test on MOLT-4 leukemia, 5.85% (active).
On to `C#CC[C@@H]1C[C@]2(C)[C@H]3CC[C@@H]4[C@H]5C(C(=C)C)CC[C@]5(C(=O)NCCCCCCCCN)CC[C@@]4(C)[C@]3(C)CC[C@H]2C(C)(C)[C@H]1OC(C)=O` (stereo not given in full), for which the growth in the test with SK-MEL-2 melanoma was 112%; in the test on EKVX NSCLC, 103%; with SN12C renal, 96.3%; in the test with UO-31 renal, 75.5%; in the test on TK-10 renal, 96.5%; in the test with ACHN renal it was 111%. The growth was 69.9% in the test with CAKI-1 renal, 95.6% with A498 renal, -8.23% (active) in the test on CCRF-CEM leukemia and 5.47% (active) with MOLT-4 leukemia.
On to `COc1cc(Cn2c(-c3ccccc3)cc3c2-c2oncc2CC3)cc(OC)c1OC`, for which the growth in the test with SK-MEL-2 melanoma was 31.4%; in the test with EKVX NSCLC, 38.3%; in the test on SN12C renal, 49.3%; with UO-31 renal it was 4.35% (active); in the test on TK-10 renal, 47.1%; in the test with ACHN renal it was 48.2%. Besides, the growth with CAKI-1 renal was 0% (active); in the test with A498 renal, 2.81% (active); in the test on CCRF-CEM leukemia, 16.9%; in the test with MOLT-4 leukemia, 14.1%.
Take `COc1ccc2[nH]c(C(=O)OCc3ccc4cccc(O)c4n3)cc2c1`: the growth was -20.3% (active) in the test with SK-MEL-2 melanoma; -78% (active) with EKVX NSCLC; -74.8% (active) in the test with SN12C renal; -100% (active) with UO-31 renal; -89.2% (active) in the test on TK-10 renal; -98.4% (active) with ACHN renal. Further, the growth in the test on CAKI-1 renal is -97.6% (active); with A498 renal it was 36.5%; with CCRF-CEM leukemia it was 4.41% (active); in the test with MOLT-4 leukemia, -11.5% (active).
With `CCCCNCCC(O)c1cc2ccc(C(F)(F)F)cc2c2cc(C(F)(F)F)ccc12` (stereo not given), the growth in the test on SK-MEL-2 melanoma is -70.1% (active); in the test on EKVX NSCLC, -54% (active); with SN12C renal it was -75.2% (active); in the test on UO-31 renal, -88.8% (active); in the test on TK-10 renal, -91.8% (active); in the test on ACHN renal, -82.8% (active). For the same molecule, the growth is -74.7% (active) with CAKI-1 renal, -6.76% (active) with A498 renal, -45.5% (active) in the test on CCRF-CEM leukemia and -58.8% (active) in the test with MOLT-4 leukemia.
In the case of `O=C(NNC(=S)Nc1ccccc1)c1ccc(Nc2ncnc3c2cnn3-c2cccc(Br)c2)cc1`, the growth in the test on SK-MEL-2 melanoma is 105%; in the test with EKVX NSCLC, 105%; in the test on SN12C renal, 96.1%; with UO-31 renal, 82.3%; with TK-10 renal, 106%; in the test on ACHN renal it was 106%. In addition, the growth in the test on CAKI-1 renal was 93.4%; in the test with A498 renal, 102%; with CCRF-CEM leukemia, 108%; in the test on MOLT-4 leukemia it was 104%.
As for `COc1cc(C)cc2oc3oc(=O)c(-c4csc(-c5cc6ccccc6oc5=O)n4)cc3c(=O)c12`, the growth with SK-MEL-2 melanoma is 124%; in the test on EKVX NSCLC it was 107%; in the test on SN12C renal, 102%; in the test on UO-31 renal it was 88.6%; with TK-10 renal it was 121%; in the test with ACHN renal, 104%. Moreover, the growth was 96.1% in the test on CAKI-1 renal, 107% in the test with A498 renal, 105% in the test with CCRF-CEM leukemia and 108% with MOLT-4 leukemia.
Take `CC1=C(O)C(=O)C(c2c(C)cc(C)c(Br)c2C)=C(O)C1=O`: the growth in the test on SK-MEL-2 melanoma is 81.6%; with EKVX NSCLC, 81.8%; in the test with SN12C renal, 55%; in the test with UO-31 renal, 83.7%; in the test on TK-10 renal, 73.6%; in the test on ACHN renal it was 54%. Also, the growth in the test with CAKI-1 renal was 50.2%; in the test with A498 renal it was 64.1%; with CCRF-CEM leukemia it was 43.1%; in the test with MOLT-4 leukemia, 54.6%.
With `COc1cc(/C=C/C(=O)c2c(C)nc3ccccc3c2C)ccc1OCCCOc1cc2c(cc1OC)C(=O)N1CCC[C@H]1C=N2`, the growth in the test with SK-MEL-2 melanoma is -61.3% (active); with EKVX NSCLC, -76.4% (active); with SN12C renal, 10.2%; in the test on UO-31 renal, 14.2%; with TK-10 renal, -65.8% (active); with ACHN renal, -41.2% (active). Also, the growth in the test on CAKI-1 renal is 4.18% (active); in the test with A498 renal, -76.4% (active); in the test with CCRF-CEM leukemia, -48.6% (active); in the test on MOLT-4 leukemia, -25.5% (active).
